# Where “and” joins values, the source holds several entries; their conditions need not be identical. Identical values can stand only once. Unmarked numbers belong to inactive results. Inconclusive results are not listed. A call without a number means that no potency is given here. Calls of active or inactive are those of the source. Calls come from the whole dose curve; as a rule, active = well fitted curve in the direction sought with a large enough effect in the repeat runs; inconclusive = weak or mixed curves; inactive = no such curve, though single readings can be large; an effect the other way counts as inactive or inconclusive.
# What was measured:
# [1] = qHTS RealTime-Glo MT Cell Viability Assay in HEK293 cells - 40 hour (AID 1224874); conditions: RealTime-Glo luminescence; max response: hits give low values; note: nearly all actives have a fitted effect of over 50% in size; note: potency is the fitted concentration of half-maximal effect
# Procedure, shortened: (§1)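 Real-time viability in HEK293: signal arises when living cells convert a prosubstrate for NanoLuc in the medium, so luminescence tracks viable cell number. Compound (23 nL, DMSO) added 5 h post-seeding; kinetic reads at 0–40 h, 37 C.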
# [2] = A CellTox Green Cytotoxicity Assay to monitor cytotoxicity in HepG2 cells - 24 hour (AID 1224878); conditions: CellTox Green fluorescence; series mostly up to 76.8 µM; note: nearly all actives have a fitted effect of over 45% in size; note: potency is the fitted concentration of half-maximal effect
# Procedure, shortened: (§2)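 Cells and non-lytic dye reagent are dispensed together (600 HepG2 cells/well) and incubated 5 h before DMSO compound transfer. Kinetic fluorescence is then recorded in the same wells during 40 h at 37 C.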
# [3] = qHTS RealTime-Glo MT Cell Viability Assay in HEK293 cells - 0 hour (AID 1224880); conditions: RealTime-Glo luminescence; series mostly up to 76.8 µM; note: top concentration of the series differs between compounds; nearly all actives have a fitted effect of over 45% in size
# Procedure, shortened: as §1
# [4] = A CellTox Green Cytotoxicity Assay to monitor cytotoxicity in HepG2 cells - 0 hour (AID 1224882); conditions: CellTox Green fluorescence; series mostly up to 76.8 µM; note: nearly all actives have a fitted effect of over 35% in size
# Procedure, shortened: as §2
# [5] = A CellTox Green Cytotoxicity Assay to monitor cytotoxicity in HepG2 cells - 16 hour (AID 1224876); conditions: CellTox Green fluorescence; series mostly up to 76.8 µM; note: nearly all actives have a fitted effect of over 45% in size; note: potency is the fitted concentration of half-maximal effect
# Procedure, shortened: as §2
# [6] = A CellTox Green Cytotoxicity Assay to monitor cytotoxicity in HepG2 cells - 40 hour (AID 1224879); conditions: CellTox Green fluorescence; series mostly up to 76.8 µM; note: nearly all actives have a fitted effect of over 40% in size; note: potency is the fitted concentration of half-maximal effect
# Procedure, shortened: as §2
# [7] = A CellTox Green Cytotoxicity Assay to monitor cytotoxicity in HEK293 cells - 24 hour (AID 1224875); conditions: CellTox Green fluorescence; series mostly up to 76.8 µM; note: nearly all actives have a fitted effect of over 45% in size; note: potency is the fitted concentration of half-maximal effect
# Procedure, shortened: (§3)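 Cells (HEK293, 600/well) and dye reagent are dispensed together. After 5 h at 37 C, 23 nL compound is pinned in. Plates stay at 37 C for 40 h with fluorescence read at 0h, 8h, 16h, 24h, 32h and 40h.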
# [8] = qHTS RealTime-Glo MT Cell Viability Assay in HepG2 cells - 32 hour (AID 1224877); conditions: RealTime-Glo luminescence; series mostly up to 76.8 µM; note: nearly all actives have a fitted effect of over 55% in size; note: potency is the fitted concentration of half-maximal effect
# Procedure, shortened: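 qHTS, HepG2, 600 cells/well, RealTime-Glo (NanoLuc + prosubstrate) added with cells; 5 h preincubation; DMSO compound addition; 37 C; luminescence at 0/8/16/24/32/40 h.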
# [9] = A CellTox Green Cytotoxicity Assay to monitor cytotoxicity in HEK293 cells - 32 hour (AID 1224881); conditions: CellTox Green fluorescence; series mostly up to 76.8 µM; note: nearly all actives have a fitted effect of over 40% in size; note: potency is the fitted concentration of half-maximal effect
# Procedure, shortened: as §3
structure (smiles),measurement,setting,value
CC(C)(C)c1cc(/C=C2\SC(=N)NC2=O)cc(C(C)(C)C)c1O,Potency,[1],49 µM (active)
same,Potency,[2],43.6 µM (active)
same,Potency,[3],inactive
same,Potency,[4],inactive
C=C1C(C)(C)[C@@]2(Cl)C(Cl)[C@]1(Cl)C(Cl)(Cl)C2(Cl)Cl (some centres not stated),Potency,[5],inactive
same,Potency,[2],48.1 µM (active)
same,Potency,[6],53.9 µM (active)
same,Potency,[3],inactive
same,Potency,[4],inactive
COc1cc(C(C)C)c2c(c1)S(=O)(=O)N(COc1cc(=O)n3cccc(OCCN4CCCCC4)c3n1)C2=O,activity change,[7],"0.172% [at 15.8 µM, hits give high values]"
same,cytotoxicity increase,[5],19.8% [at 15.8 µM]
same,"activity change, negative = cytotoxic",[8],-2.94% [at 15.8 µM]
same,"activity change, negative = cytotoxicity",[3],-4.74% [at 15.8 µM]
same,cytotoxicity increase,[9],5.59% [at 15.8 µM]
same,cytotoxicity,[4],2.15% [at 15.8 µM]
CC(C(O)c1ccccc1)N(C)CCOC(c1ccccc1)c1ccccc1 (configuration not stated),Potency,[1],23.9 µM (active)
same,Potency,[5],23.9 µM (active)
same,Potency,[2],26.8 µM (active)
same,Potency,[6],26.8 µM (active)
same,Potency,[3],inactive
same,Potency,[9],26.8 µM (active)
same,Potency,[4],inactive
Cc1cccc(C)c1NC(=O)CN1CCN(CCCC(c2ccc(F)cc2)c2ccc(F)cc2)CC1,Potency,[1],10.7 µM (active)
same,Potency,[5],26.8 µM (active)
same,Potency,[8],23.9 µM (active)
same,Potency,[2],23.9 µM (active)
same,Potency,[6],23.9 µM (active)
same,Potency,[3],inactive
same,Potency,[9],19 µM (active)
same,Potency,[4],inactive
CCC(C)(C)c1cc(O)c(C(C)(C)CC)cc1O,Potency,[1],34.7 µM (active)
same,Potency,[5],inactive
same,Potency,[6],49 µM (active)
same,Potency,[3],inactive
same,Potency,[4],inactive
CCCCCCC(C)Nc1ccc(Nc2ccccc2)cc1 (configuration not stated),Potency,[1],21.9 µM (active)
same,Potency,[7],inactive
same,Potency,[5],inactive
same,Potency,[2],inactive
same,Potency,[6],inactive
same,Potency,[9],inactive
same,Potency,[4],inactive
CC(C)c1ccc(O)c(C(C)C)c1,max response,[1],-12.3%
same,Potency,[7],21.9 µM (active)
same,Potency,[5],43.6 µM (active)
same,Potency,[8],inactive
same,Potency,[6],27.5 µM (active)
same,Potency,[3],inactive
same,Potency,[9],21.9 µM (active)
same,Potency,[4],inactive
CCCCCCOc1ccc(O)cc1,Potency,[1],0.0776 µM (active)
same,Potency,[3],inactive
same,Potency,[9],19.5 µM (active)
same,Potency,[4],inactive
COC(=O)C1=C(C)NC(C)=C(C(=O)OCCCN2CCC(c3ccccc3)(c3ccccc3)CC2)C1c1cccc([N+](=O)[O-])c1 (configuration not stated),Potency,[1],10.7 µM (active)
same,Potency,[7],inactive
same,Potency,[5],inactive
same,Potency,[2],inactive
same,Potency,[3],inactive
same,Potency,[9],inactive
same,Potency,[4],inactive
Clc1ccc(C(Cn2ccnc2)OCc2ccsc2Cl)c(Cl)c1 (configuration not stated),Potency,[1],16.9 µM (active)
same,Potency,[7],inactive
same,Potency,[2],21.3 µM (active)
same,Potency,[6],23.9 µM (active)
same,Potency,[3],inactive
same,Potency,[4],inactive
CCCCCCOc1cc(C)c(O)c(C)c1C,Potency,[1],19.7 µM (active)
same,Potency,[7],44.2 µM (active)
same,Potency,[5],24.8 µM (active)
same,Potency,[6],24.8 µM (active)
same,Potency,[3],inactive
same,Potency,[9],44.2 µM (active)
same,Potency,[4],inactive
CCN(CC)CCNc1ccc(CO)c2sc3ccccc3c(=O)c12,Potency,[1],16.9 µM (active)
same,Potency,[7],inactive
same,Potency,[5],16.9 µM (active)
same,Potency,[8],23.9 µM (active)
same,Potency,[3],inactive
same,Potency,[9],inactive
same,Potency,[4],inactive
CN(C)c1ccc(N=NS(=O)(=O)O)cc1,max response,[1],-17.2%
same,Potency,[7],inactive
same,Potency,[5],inactive
same,Potency,[8],inactive
same,Potency,[3],inactive
same,Potency,[9],inactive
same,Potency,[4],inactive
Nc1ncnc2c1ncn2[C@@H]1O[C@H](COP(=O)(O)O)[C@@H](O)[C@H]1O,max response,[1],3.96%
same,Potency,[5],inactive
same,Potency,[8],inactive
same,Potency,[2],inactive
same,Potency,[6],inactive
same,Potency,[3],inactive
same,Potency,[9],inactive
same,Potency,[4],inactive
O=C1NCCN1CCN1CCC(c2cn(-c3ccc(F)cc3)c3ccc(Cl)cc23)CC1,Potency,[1],12 µM (active)
same,Potency,[5],26.8 µM (active)
same,Potency,[8],26.8 µM (active)
same,Potency,[2],26.8 µM (active)
same,Potency,[6],26.8 µM (active)
same,Potency,[3],inactive
same,Potency,[9],23.9 µM (active)
same,Potency,[4],inactive
S=C(SSSSSSC(=S)N1CCCCC1)N1CCCCC1,Potency,[1],0.192 µM (active)
same,cytotoxicity increase,[5],-6.85% [at 15.8 µM]
same,"activity change, negative = cytotoxic",[8],-24.5% [at 15.8 µM]
same,cytotoxicity,[2],-0.0697% [at 15.8 µM]
same,"activity change, negative = cytotoxicity",[3],-11.8% [at 15.8 µM]
same,cytotoxicity,[4],-6.55% [at 15.8 µM]
CCOC(=O)N1CCC(=C2c3ccc(Cl)cc3CCc3cccnc32)CC1,Potency,[1],19.5 µM (active) and 16.9 µM (active)
same,Potency,[7],inactive
same,Potency,[8],inactive
same,Potency,[6],54.9 µM (active)
same,Potency,[3],inactive
same,Potency,[9],inactive
same,Potency,[4],inactive
CCCCOc1ccc(C(=O)CCN2CCCCC2)cc1,Potency,[1],13.4 µM (active)
same,Potency,[7],16.9 µM (active)
same,Potency,[8],10.7 µM (active)
same,Potency,[2],19 µM (active)
same,Potency,[6],19 µM (active)
same,Potency,[3],inactive
same,Potency,[9],19 µM (active)
same,Potency,[4],inactive
O=C1Nc2ccc(Cl)cc2[C@@](C#CC2CC2)(C(F)(F)F)O1,Potency,[1],23.9 µM (active)
same,Potency,[3],inactive
same,Potency,[4],inactive
CC(=O)OC(OC(C)=O)c1ccc([N+](=O)[O-])o1,Potency,[1],44.4 µM (active)
same,Potency,[6],49.8 µM (active)
same,Potency,[3],inactive
same,Potency,[4],inactive
CN(C)c1ccc(N=Nc2ccccc2C(=O)O)cc1,max response,[1],2%
same,Potency,[7],inactive
same,Potency,[5],inactive
same,Potency,[2],inactive
same,Potency,[3],inactive
same,Potency,[9],inactive
same,Potency,[4],inactive
C=CC(=O)OCC(O)COc1ccccc1 (configuration not stated),max response,[1],8.54%
same,Potency,[7],inactive
same,Potency,[5],inactive
same,Potency,[8],inactive
same,Potency,[2],inactive
same,Potency,[3],inactive
same,Potency,[4],inactive
C=CC(=O)OCCOCC(CC)(COCCOC(=O)C=C)COCCOC(=O)C=C,Potency,[1],14.4 µM (active)
same,Potency,[5],inactive
same,Potency,[8],28.7 µM (active)
same,Potency,[6],25.6 µM (active)
same,Potency,[3],inactive
same,Potency,[4],inactive
